Laboratory results: PubChem BioAssay (NCATS)
Inconclusive results are not listed. The source made the active and inactive calls. Calls come from the whole dose curve; as a rule, active = well fitted curve in the direction sought with a large enough effect; inconclusive = small, poorly fitted or top-dose-only effect, or another doubt; inactive = no such curve, though single readings can be large; an effect the other way counts as inactive or inconclusive.

Experiments:
[1] = molecular target: Aldehyde dehydrogenase, mitochondrial (Homo sapiens) (UniProt P05091); test: qHTS for Inhibitors of the Aldehyde Dehydrogenase Family (ALDH2) Primary screen (AID 2061308);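 note: plate controls were vehicle for no effect and reference inhibitor for full effect; nearly all actives have a fitted effect of over 55% in size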
[2] = molecular target: Retinaldehyde dehydrogenase 3 (Homo sapiens) (UniProt P47895); test: qHTS for Inhibitors of the Aldehyde Dehydrogenase Family (ALDH1A3) Primary screen (AID 2061315);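 note: plate controls were DMSO vehicle for no effect and reference inhibitor for full effect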
[3] = BET inhibitor-based combinations targeting novel dependencies in MECOM-rearranged (r) AML: SET-2 cell line (AID 2202231); conditions: SET-2 AML cells viability, CellTiter-Glo luminescence, 48 h; viability: active compounds read low, concentration not given here; note: nearly all actives have a fitted effect of over 35% in size; note: potency is the fitted concentration of half-maximal effect;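 for viability: plate controls were DMSO treated cells for no effect and wells without cells for full effect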
Summary of the method: (§1)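 Each compound was tested at eleven concentrations on cells seeded at 500/well. After two days' incubation, ATP-based luminescence reported viability; responses relative to DMSO and blank wells yielded AUC and cell-line-centred Z-AUC.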

[4] = BET inhibitor-based combinations targeting novel dependencies in MECOM-rearranged (r) AML: OCI-AML3 cell line (AID 2202232); conditions: Potency: OCI-AML3 viability; note: nearly all actives have a fitted effect of over 35% in size; note: potency is the fitted concentration of half-maximal effect
Summary of the method: as §1

[5] = BET inhibitor-based combinations targeting novel dependencies in MECOM-rearranged (r) AML: MV-4-11 cell line (AID 2202233); note: nearly all actives have a fitted effect of over 45% in size; note: potency is the fitted concentration of half-maximal effect
Summary of the method: (§2)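 First, 500 cells per well were seeded; next, drugs were pinned as 11-point doses; then plates sat 48 hr in the incubator; finally CellTiter-Glo was added and luminescence read, with AUC and Z-AUC computed.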

[6] = BET inhibitor-based combinations targeting novel dependencies in MECOM-rearranged (r) AML: HNT-34 cell line (AID 2202234); note: nearly all actives have a fitted effect of over 35% in size; note: potency is the fitted concentration of half-maximal effect
Summary of the method: as §2

[7] = BET inhibitor-based combinations targeting novel dependencies in MECOM-rearranged (r) AML: UCSD-AML1 cell line (AID 2202235); note: nearly all actives have a fitted effect of over 40% in size; note: potency is the fitted concentration of half-maximal effect
Summary of the method: as §2

[8] = BET inhibitor-based combinations targeting novel dependencies in MECOM-rearranged (r) AML: AML-191 cell line (AID 2202236; note: nearly all actives have a fitted effect of over 35% in size; note: potency is the fitted concentration of half-maximal effect)
Summary of the method: as §1

[9] = BET inhibitor-based combinations targeting novel dependencies in MECOM-rearranged (r) AML: AML-194 cell line (AID 2202237; note: nearly all actives have a fitted effect of over 40% in size; note: potency is the fitted concentration of half-maximal effect)
Summary of the method: as §1

[10] = molecular target: Retinaldehyde dehydrogenase 3 (Homo sapiens) (UniProt P47895); test: qHTS for Inhibitors of the Aldehyde Dehydrogenase Family (ALDH1A3) Confirmatory screens (AID 2061311); note: potency is the fitted concentration of half-maximal effect; nearly all actives have a fitted effect of over 60% in size
[11] = molecular target: Aldehyde dehydrogenase 1A1 (Homo sapiens) (UniProt P00352); test: qHTS for Inhibitors of the Aldehyde Dehydrogenase Family (ALDH1A1) Confirmatory screens (AID 2061316); note: potency is the fitted concentration of half-maximal effect; nearly all actives have a fitted effect of over 65% in size

Nc1ccn([C@@H]2O[C@H](CO)[C@@H](O)C2(F)F)c(=O)n1
active: Potency [3] 23.5 nM | Potency [4] 10.5 nM | Potency [5] 5.9 nM | Potency [6] 37.2 nM | Potency [7] 18.6 nM | Potency [8] 13.2 nM | Potency [9] 20.9 nM
inactive: Potency [1] | Potency [2]

O=C(O)CCCc1c[nH]c2ccccc12
inactive: Potency [1] | Potency [2] | viability [3] 116% | Potency [6] | Potency [7] | Potency [8] | Potency [9]

Cc1ccnc(NS(=O)(=O)c2ccc(NC(=O)Nc3ccc(S(=O)(=O)Nc4nccc(C)n4)cc3)cc2)n1
inactive: Potency [1] | Potency [2] | viability [3] 112% | Potency [5] | Potency [6] | Potency [7] | Potency [8] | Potency [9]

CC(=O)OC1CC2(C)C(CCC(C)C23Cc2c(O)cc4c(c2O3)CNC4=O)C(C)(C)C1O (stereo not given)
inactive: Potency [1] | Potency [2]

COC(=O)C1=CO[C@@H](O[C@@H]2O[C@H](CO)[C@@H](O)[C@H](O)[C@H]2O)C2C1CC(O)C2C (stereo not given in full)
inactive: Potency [1] | Potency [2]

CC(=O)NC1C(OC2CCC3(C)C(CCC4(C)C3CC=C3C5CC(C)(C)CCC5(C(=O)O)C(O)CC34C)C2(C)C)OC(CO)C(O)C1O (stereo not given)
inactive: Potency [1] | Potency [2]

C[C@H](CCC(=O)O)[C@H]1CC[C@H]2[C@@H]3C[C@H](O)[C@@H]4C[C@H](O)CC[C@]4(C)[C@H]3CC[C@]12C
inactive: Potency [1] | Potency [2]

Cc1cc(C(=O)Nc2cc(Oc3ccc4nc(NC(=O)C5CC5)cn4n3)ccc2C)n(C)n1
inactive: Potency [1] | Potency [2]
active: Potency [5] 14800 nM | Potency [6] 1320 nM | Potency [8] 6610 nM | Potency [9] 9340 nM

CC(C)n1nc(-c2ccc3oc(N)nc3c2)c2c(N)ncnc21
active: Potency [3] 148 nM | Potency [5] 37.2 nM | Potency [6] 23.5 nM | Potency [7] 11.8 nM
inactive: Potency [1] | Potency [2]

Cc1[nH]nc(C(F)(F)F)c1Cc1sc2c(c1C(=O)N1C[C@](C)(O)CO1)c(=O)n(C)c(=O)n2C(C)C
inactive: Potency [1] | Potency [2] | viability [3] 110% | Potency [4] | Potency [5] | Potency [6] | Potency [7] | Potency [8] | Potency [9]

C[C@@H]1O[C@@H](O[C@@H]2[C@@H](O)[C@H](O[C@H]3[C@H](O[C@H]4CC[C@@]5(C)C(CC[C@]6(C)C5CC=C5[C@@H]7CC(C)(C)CC[C@]7(C(=O)O[C@@H]7O[C@H](CO)[C@@H](O)[C@H](O)[C@H]7O)CC[C@]56C)C4(C)C)O[C@H](C(=O)O)[C@@H](O)[C@@H]3O)OC[C@H]2O)[C@H](O)[C@H](O)[C@H]1O (stereo not given in full)
inactive: Potency [1] | Potency [2]

Cc1cn2c(N)c(Cl)cc(C(=O)NCC3CCN(CC(C)C)CC3)c2n1
inactive: Potency [1] | Potency [2]

Cc1ccc(Nc2nccc(N(C)c3ccc4c(C)n(C)nc4c3)n2)cc1S(N)(=O)=O
inactive: Potency [1] | Potency [2]
active: Potency [4] 16600 nM | Potency [5] 5250 nM | Potency [6] 6610 nM | Potency [8] 18600 nM | Potency [9] 18600 nM

CC(=O)OCC(=O)[C@@]1(O)CC[C@H]2[C@@H]3CCC4=CC(=O)C=C[C@]4(C)[C@H]3[C@@H](O)C[C@@]21C
inactive: Potency [1] | Potency [2] | viability [3] 114% | Potency [5] | Potency [7]
active: Potency [8] 833 nM | Potency [9] 372 nM

CC(C)c1c2cc(-c3ccnc(NC4CCC(NC5CCOCC5)CC4)n3)ccc2nn1C (stereo not given)
inactive: Potency [1] | Potency [2]
active: Potency [3] 296 nM | Potency [4] 209 nM | Potency [5] 93.4 nM | Potency [6] 235 nM | Potency [7] 118 nM | Potency [8] 166 nM | Potency [9] 417 nM

COc1ccc(C2(O)CCC(N3CC[C@@H](NC(=O)CNC(=O)c4cccc(C(F)(F)F)c4)C3)CC2)cn1 (stereo not given in full)
inactive: Potency [1] | Potency [2]

C[C@@H](c1ccc2nccn2c1)n1nnc2ncc(-c3cnn(C)c3)nc21
active: Potency [4] 13200 nM | Potency [8] 20900 nM
inactive: Potency [1] | Potency [2] | Potency [7] | Potency [9]

CC1(C)CC2C(O)C3=C(CC(C)(O)C2C1)C(=O)OC3 (stereo not given)
inactive: Potency [1] | Potency [2]

CC1(CCOC2OC(CO)C(O)C(O)C2O)CCC23OC2(C1)C(O)CC1C(C)(C(=O)O)CCCC13C (stereo not given)
inactive: Potency [1] | Potency [2]

CCCCN(CCCC)C(=O)CN1C[C@H](c2ccc3c(c2)OCO3)[C@@H](C(=O)O)[C@@H]1c1ccc(OC)cc1
inactive: Potency [1] | Potency [2] | viability [3] 107% | Potency [5] | Potency [6] | Potency [7] | Potency [8] | Potency [9]

COc1ccc(C(=O)C2CCN(CC(=O)N(Cc3nc4c(c(=O)[nH]3)COCC4)CC3CC3)CC2)cc1
inactive: Potency [1] | Potency [2] | viability [3] 110% | Potency [5] | Potency [6] | Potency [7] | Potency [9]

O=C1C=CC2OC(c3ccccc3)C(O)C2O1 (stereo not given)
inactive: Potency [1] | Potency [2]

O=C(O)c1ccc(NC(=O)[C@H](CC2CCCC2)n2cnc(C(F)(F)F)c2)nc1
inactive: Potency [1] | Potency [2]

CC(C)CC1NC(=O)C(C)NC(=O)C(CC(C)C)OC(=O)CCCNC1=O (stereo not given)
inactive: Potency [1] | Potency [2]

C=C1OC2CC(C(=O)O)C=CC2NC1=O (stereo not given)
inactive: Potency [1] | Potency [2]

CCCC1=CC2=C(CO1)C(=O)C(C)(O)C(OC(=O)c1c(C)cc(OC)cc1O)C2 (stereo not given)
inactive: Potency [1] | Potency [2]

COc1cc(CCCO)ccc1O[C@@H]1O[C@H](CO)[C@@H](O)[C@H](O)[C@H]1O
inactive: Potency [1] | Potency [2]

Clc1cc2c(NC3CCCC3)nnc(-c3ccncc3)c2cc1Cl
inactive: Potency [1] | Potency [2] | viability [3] 112% | Potency [5] | Potency [6] | Potency [7] | Potency [8] | Potency [9]
active: Potency [4] 468 nM

CC1=C2C[C@@]3(C)[C@@H](CCC[C@@H]3C)C[C@@]2(O)OC1=O
inactive: Potency [1] | Potency [2]

COC(=O)C1=CO[C@@H](O[C@@H]2O[C@H](CO)[C@@H](O)[C@H](O)[C@H]2O)[C@H]2[C@@H]1C=C[C@@]21C=C([C@H](C)O)C(=O)O1
inactive: Potency [1] | Potency [2]

Cc1ccc(Sc2cncc3sc(C(N)=O)cc23)cc1
inactive: Potency [1] | Potency [2]

CNC(=O)[C@H]1O[C@@H](n2cnc3c(NCc4ccc(N)c(I)c4)ncnc32)[C@H](O)[C@@H]1O
inactive: activity change, negative = inhibition [1] 0.813% [at 11.2 µM] | activity change, negative = inhibition [2] 4.83% [at 11.2 µM]

Nc1cc(C(F)(F)F)c(-c2cc(N3CCOCC3)nc(N3CCOCC3)n2)cn1
inactive: Potency [1] | Potency [2]
active: Potency [3] 4170 nM | Potency [4] 1860 nM | Potency [5] 2350 nM | Potency [6] 1660 nM | Potency [7] 1180 nM

C/C(=C\CC[C@@H](C)[C@H]1CC(O)[C@@]2(C)C3CC[C@H]4C(C)(C)[C@@H](OC5OCC(O)C(O)C5OC5OC(CO)C(O)C(O)C5O)CC[C@@]45C[C@@]35CC(O)[C@]12C)C(=O)O (stereo not given in full)
inactive: Potency [1] | Potency [2]

COc1ccc([C@H]2Cc3cccc(O)c3C(=O)O2)cc1
inactive: Potency [1] | Potency [2]

C[C@@H]1CCN(C(=O)N2CCCC2)C[C@@H]1N(C)c1ncnc2[nH]ccc12
inactive: Potency [1] | Potency [2] | Potency [4]
active: Potency [6] 16600 nM | Potency [7] 934 nM

NCCOc1cc(C(=O)Nc2cc(OCCN)c3ccccc3n2)nc(C(=O)Nc2cc(OCCN)c3ccccc3n2)c1
active: Potency [5] 16600 nM
inactive: Potency [1] | Potency [2] | viability [3] 78% | Potency [4] | Potency [8]

CC1(C)C[C@H](O)C[C@@]2(C)OC(=O)C=C12
inactive: Potency [1] | Potency [2]

CC1=C[C@@H]2[C@@H]([C@@H](O)C[C@@]3(C)[C@H]2C[C@@H](C)[C@]3(O)C(=O)CO)[C@@]2(C)Cc3cnn(-c4ccccc4)c3C=C12
inactive: Potency [1] | Potency [2]
active: Potency [5] 18600 nM

COc1ccc(CN2C(=O)C(=O)c3cc(S(=O)(=O)N4CCC[C@H]4COc4cccnc4)ccc32)cc1
inactive: Potency [1] | Potency [2]

NC[C@H]1O[C@H](O[C@@H]2[C@@H](O)[C@@H](O[C@H]3O[C@H](CO)[C@@H](O)[C@H](N)[C@@H]3O)[C@H](N)C[C@@H]2N)[C@H](O)[C@@H](O)[C@H]1O
inactive: viability [3] 111% | Potency [5] | Potency [6] | Potency [7] | Potency [8] | Potency [9]

NCC1CCC(C(=O)O)CC1 (stereo not given)
inactive: viability [3] 115% | Potency [4] | Potency [5] | Potency [6] | Potency [7] | Potency [8] | Potency [9]

CCC(=O)N1CCN(c2ccc(-n3c(=O)ccc4cnc5ccc(-c6cnc7ccccc7c6)cc5c43)cc2C(F)(F)F)CC1
inactive: activity change, negative = inhibition [1] -6.8% [at 11.2 µM] | activity change, negative = inhibition [2] 3.25% [at 11.2 µM]
active: Potency [7] 9.1 nM

C[C@]12C=CC(=O)C=C1CC[C@@H]1[C@@H]2[C@@H](O)C[C@@]2(C)[C@H]1CC[C@]2(O)C(=O)CO
active: Potency [8] 372 nM | Potency [9] 1180 nM
inactive: viability [3] 103% | Potency [4] | Potency [5] | Potency [6] | Potency [7]

O=C(Nc1ccc2[nH]nc(-c3ccncc3)c2c1)[C@@H]1CCN(CC(=O)N2CCN(c3ccc(-c4ncccn4)cc3)CC2)C1
active: Potency [3] 23500 nM | Potency [4] 235 nM | Potency [5] 1660 nM | Potency [6] 1050 nM | Potency [7] 2630 nM

COc1ccc(C[C@@H](C)[C@@H](C)Cc2ccc(OC)c(OC)c2)cc1OC
inactive: Potency [6] | Potency [7] | Potency [9]
active: Potency [3] 18600 nM | Potency [8] 18600 nM

CC(C)c1ccc2oc3nc(N)c(C(=O)O)cc3c(=O)c2c1
active: Potency [6] 14800 nM
inactive: viability [3] 106% | Potency [7]

NS(=O)(=O)c1cc2c(cc1Cl)NC(C(Cl)Cl)NS2(=O)=O (stereo not given)
active: Potency [4] 16600 nM
inactive: viability [3] 112% | Potency [5] | Potency [6] | Potency [7] | Potency [9]

Cc1cc2c(N3CCCC3)nc(N3CCCC3)nc2n1C
inactive: Potency [2]
active: Potency [10] 14200 nM | Potency [11] 11300 nM

COc1c(C)c2c(c(O)c1C/C=C(\C)CCC(=O)O)C(=O)OC2
active: Potency [3] 1180 nM | Potency [4] 1320 nM | Potency [5] 742 nM | Potency [7] 833 nM | Potency [9] 1320 nM
